Screens deposited in PubChem by Broad Institute.
An excerpt weighted towards active compounds, which were near 2.2% of everything screened.
LMP1 NFkB inh: inhibitors of Epstein-Barr LMP1-induced NF-kappaB reporter; LMP1-induced NF-kappaB luciferase reporter cells, luminescence; inhibition, % at 12.5 µM; actives 0.69% (n = 350,000); in the data active means inhibition above about 41%; inconclusive means no clear call, values can overlap the other calls
LGR2 antag: Drosophila LGR2 receptor signaling inhibition; HEK293 LGR2, CRE-luciferase, bursicon-stimulated, 4 h; inhibition, % at 9.99 µM; actives 0.35% (n = 380,000);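 active means drop in luminescence signal, shown as inhibition above about 50% in the replicate tests, limit read from the data, passing the limit was not always enough; inconclusive means probably only some replicates passing the limit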;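 further: agonist challenge used bursicon conditioned medium at about half maximal strength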
Shn3 3UTR inh: reduces Shn3 3'UTR luciferase signal in osteoblasts | Clone20 osteoblast Shn3 3'UTR firefly luciferase, 24 h | AID 588674 | actives 0.52% (n = 360,000) | inhibition, % at 12.5 µM;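 active means mean inhibition of at least 75% with every replicate also reaching 75%; inconclusive means mean inhibition at least 75% but some replicate below; inactive means mean inhibition below 75%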
PAX8 inh HTS: inhibitors of PAX8 transcriptional activity in RMG-I cells | AID 652154 | inhibition, % at 12.6 µM | RMG-I TPO-luciferase reporter, SteadyGlo, 24 h | actives 1.2% (n = 360,000);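 active means mean replicate inhibition at least 60% with every replicate also reaching 60%; inconclusive means only one of the two criteria is met; inactive means mean below 60% and not all replicates reaching 60%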;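 further: luciferase light reporting Pax8 driven TPO promoter activity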
MITF TRPM1 inh: MITF TRPM1 promoter inhibition in SK-MEL-5 cells | SK-MEL-5 TRPM1 promoter luciferase, 24 h | inhibition, % at 12.5 µM | actives 0.83% (n = 330,000) | AID 488899;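 active means mean inhibition across replicates of 60% or more, whatever share of single replicates reaches that level; inconclusive means some that reach 60%, reason not given; inactive means mean inhibition across replicates below 60%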
EWS-Fli inh: EWS/Fli transcriptional activity inhibition; A673 NR0B1-luciferase reporter, viability-normalised; actives 0.67% (n = 350,000); inhibition, % at 12.6 µM;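 active means mean inhibition of at least 50% after viability correction, with every replicate also passing that limit; inconclusive means mean reaches 50% but only one of two replicates passes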;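 further: firefly luciferase signal divided by Alamar Blue viability fluorescence both relative to DMSO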
Each line names hits and unclear results; the compound was inactive in the other large screens.

COc1ccc(NC(=O)O/N=C/c2c(C)nn(C(C)(C)C)c2C)cc1	none (no result: LGR2 antag)
CC1CN(c2sc(S(C)(=O)=O)nc2S(=O)(=O)c2ccc(Cl)cc2)CC(C)O1 (stereo unspecified)	none
N/C(=N\OC(=O)c1ccccc1)c1ccccn1	LMP1 NFkB inh 44.6, LGR2 antag 95.4
COc1cccc(CN(C)C(=O)c2ccc(OCC(=O)Nc3cccc(C(F)(F)F)c3)c(OC)c2)c1	Shn3 3UTR inh 86
C=CC[C@@H](CC(=O)N(CCO)Cc1ccccc1)C(=O)N[C@H](C)COC(=O)[C@@H](CC=C)Cc1ccc(F)cc1	none
COc1cc(C(=O)N2CCN(c3cc(Cl)ccc3Cl)CC2)cc(OC)c1OC	EWS-Fli inh 59.8
COCC(=O)N1CC2(C1)[C@@H](c1ccc(-c3cccc(F)c3)cc1)[C@H](CO)N2C(=O)COC	none (no result: LMP1 NFkB inh, Shn3 3UTR inh, MITF TRPM1 inh)
Cc1ccc(NC(=S)NNc2ncc(C(F)(F)F)cc2Cl)c(C)c1	none (no result: LGR2 antag, PAX8 inh HTS, EWS-Fli inh)
BrC(=C\c1ccccc1)/C=N/Nc1ccc2nncn2n1	none
Cc1ccccc1OCC(=O)N/N=C/c1ccc([N+](=O)[O-])o1	MITF TRPM1 inh 79
O=C(Nc1cnn(C23CC4CC(CC(C4)C2)C3)c1)c1cnn2c(C(F)(F)F)cc(-c3ccco3)nc12	LGR2 antag 79, MITF TRPM1 inh 75 (no result: PAX8 inh HTS)
CN(C)S(=O)(=O)c1cccc(NC(=O)CSc2nc3c(cc2C#N)C(=O)CC(C)(C)C3)c1	PAX8 inh HTS inconclusive, MITF TRPM1 inh 68
Cc1c(C(=O)OCC(C)C)[nH]c2c1C(=O)CC(c1ccco1)C2 (stereo unspecified)	PAX8 inh HTS 68, EWS-Fli inh 53
O=C1c2ccccc2C(=O)N1CCCCCCc1ccccc1	none
Cc1ccc2c(c1)N(CC(=O)N1CCCC1)C(=O)c1cccnc1O2	LMP1 NFkB inh 61
CNC[C@@H]1OCCCC[C@@H](C)Oc2ccc(NS(=O)(=O)c3ccc(OC)cc3)cc2C(=O)N([C@H](C)CO)C[C@H]1C	none (no result: LMP1 NFkB inh, Shn3 3UTR inh, MITF TRPM1 inh)
CO[C@H]1CN(C)C(=O)c2cc(NC(=O)Nc3ccccc3)ccc2OC[C@@H](C)N(CC2CC2)C[C@H]1C	none (no result: LMP1 NFkB inh, Shn3 3UTR inh, PAX8 inh HTS, MITF TRPM1 inh)
COCC(=O)N(C)C[C@@H]1Oc2ncc(-c3ccccc3F)cc2C(=O)N([C@@H](C)CO)C[C@H]1C	none (no result: LMP1 NFkB inh, Shn3 3UTR inh, MITF TRPM1 inh)
CN(C)S(=O)(=O)c1ccc(Cl)c(NC(=O)CSc2nc3c(cc2C#N)C(=O)CC(C)(C)C3)c1	none
C[C@@H]1CN([C@@H](C)CO)C(=O)c2cc(NC(=O)Nc3ccc(C(F)(F)F)cc3)ccc2O[C@@H](C)CCCCO[C@H]1CN(C)Cc1ccccc1	PAX8 inh HTS 66 (no result: LMP1 NFkB inh, Shn3 3UTR inh, MITF TRPM1 inh)
CN(C)c1nc2c(N)ncnc2n1C1OC(CO)C(O)C1O (stereo unspecified)	none
Cc1ccc(C(C)C)cc1NC(=O)Nc1ccc([N+](=O)[O-])cc1	Shn3 3UTR inh 87, PAX8 inh HTS 62
C[C@@H]1CCCCO[C@H](CN(C)Cc2ccccc2)[C@H](C)CN([C@@H](C)CO)C(=O)c2cc(NC(=O)Nc3ccc(C(F)(F)F)cc3)ccc2O1	PAX8 inh HTS 115 (no result: LMP1 NFkB inh, Shn3 3UTR inh, MITF TRPM1 inh)
O=[N+]([O-])c1ccc(O)c(/C=N/Nc2ccccn2)c1	LMP1 NFkB inh 47, PAX8 inh HTS 71, MITF TRPM1 inh 65
COC(=O)c1ccc(Cn2cc(/C=C\[N+](=O)[O-])c3ccccc32)o1	EWS-Fli inh 68.1
Cc1noc(C)c1NC(=O)N(C)C[C@H]1Oc2ccc(NC(=O)Cc3ccccc3)cc2CC(=O)N([C@H](C)CO)C[C@@H]1C	none (no result: LMP1 NFkB inh, Shn3 3UTR inh, MITF TRPM1 inh)
Cc1ccc(S(=O)(=O)N2C[C@H](O)COC[C@H]3O[C@@H](CC(=O)N[C@@H]4CCN(Cc5ccccc5)C4)CC[C@@H]32)cc1	none (no result: LMP1 NFkB inh, Shn3 3UTR inh, MITF TRPM1 inh)
COc1ccc2c3c(n(C)c2c1)[C@@H](CO)N(CC1CC1)CC31CN(C(=O)c2ccccc2)C1	none (no result: LMP1 NFkB inh, Shn3 3UTR inh, PAX8 inh HTS, MITF TRPM1 inh)
FC(F)(F)c1cnc(NNC(=S)Nc2ccc(Cl)cc2)c(Cl)c1	PAX8 inh HTS 76.2 (no result: EWS-Fli inh)
CCCN(CCC)S(=O)(=O)c1ccc(N2CCCC2=O)c([N+](=O)[O-])c1	none
O=C(NC(=S)NCc1ccccc1)c1ccccc1	MITF TRPM1 inh 104.3 (no result: EWS-Fli inh)
